According to PubChem BioAssay (NCATS):
Results filed as inconclusive are left out. Entries that show only a call come without a potency. Active and inactive are the calls of the source. Calls come from the whole dose curve; as a rule, active = well fitted inhibition curve with a large enough effect; inconclusive = small, poorly fitted or top-dose-only effect; inactive = flat fitted curve, though single readings scatter.

What was measured:
Assay in all cases: qHTS profiling for inhibitors of Plasmodium falciparum proliferation (AID 504749); note: nearly all actives have a fitted effect of over 60% in size
Conditions in all cases: P. falciparum in erythrocytes, SYBR Green DNA, 72 h; series mostly up to 28.7 µM
AA1029 = system: AA1029
Method in brief: (§1)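 Three-day growth assay of blood-stage parasites in erythrocytes (0.3% parasitemia, 2.5% hematocrit) at 37 C, 5% CO2, quantified by SYBR Green DNA staining after overnight detergent lysis.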

AS120 = system: AS120
Method in brief: as §1

ATS189 = system: ATS189
Method in brief: as §1

ATS95 = system: ATS95
Method in brief: as §1

C2A = system: C2A
Method in brief: as §1

CP185 = system: CP185
Method in brief: as §1

CP191 = system: CP191
Method in brief: as §1

CP192 = system: CP192
Method in brief: as §1

CP194 = system: CP194
Method in brief: as §1

CP201 = system: CP201
Method in brief: as §1
Potency is the fitted concentration of half-maximal effect.

| Structure (SMILES) | Potency (AA1029) | Potency (AS120) | Potency (ATS189) | Potency (ATS95) | Potency (C2A) | Potency (CP185) | Potency (CP191) | Potency (CP192) | Potency (CP194) | Potency (CP201) |
| --- | --- | --- | --- | --- | --- | --- | --- | --- | --- | --- |
| CCOC(=O)c1c(N)sc2c1CCN(Cc1ccccc1)C2 | 5.01 µM (active) | 8.91 µM (active) | 7.94 µM (active) | 8.91 µM (active) | 11.2 µM (active) | 5.01 µM (active) | 5.01 µM (active) | 5.36 µM (active) | 7.57 µM (active) | 6.75 µM (active) |
| O=C(Nc1cccc(C2=NCCN2)c1)Nc1cccc(C2=NCCN2)c1 | 7.08 µM (active) | 2.82 µM (active) | 2.82 µM (active) | 5.01 µM (active) | 5.01 µM (active) | 4.47 µM (active) | 1.12 µM (active) | 15.1 µM (active) | 15.1 µM (active) | 13.5 µM (active) |
| Cl/C(=C\n1cncn1)c1ccc(Cl)cc1Cl | inactive | inactive | inactive | inactive | inactive | inactive | inactive | inactive | inactive | inactive |
| Cc1nc(-c2ccc(Cl)cc2)oc1COC(C)(C)C(=O)O | inactive | inactive | inactive | inactive | inactive | inactive | inactive | inactive | inactive | inactive |
| CCN(CC)CCNc1ccc(CO)c2sc3ccccc3c(=O)c12 | 2.24 µM (active) | 1 µM (active) | 0.794 µM (active) | 2 µM (active) | 0.794 µM (active) | 1 µM (active) | 0.355 µM (active) | 1.69 µM (active) | 3.38 µM (active) | 7.57 µM (active) |
| O=C(O)c1ccc(S(=O)(=O)N(Cl)Cl)cc1 | inactive | inactive | inactive | inactive | inactive | inactive | inactive | inactive | inactive | – |
| CC(C)(C)NC[C@H](O)COc1cccc2c1CCCC2=O | inactive | inactive | inactive | inactive | inactive | inactive | inactive | inactive | inactive | inactive |
| CCOc1cc(OCC)c(C(=O)CCC(=O)O)cc1OCC | inactive | inactive | inactive | inactive | inactive | inactive | inactive | inactive | inactive | inactive |
| CNCCc1ccccn1 | inactive | inactive | inactive | inactive | inactive | inactive | inactive | inactive | inactive | – |
| NCCNC(=O)c1ccc(Cl)cn1 | inactive | inactive | inactive | inactive | inactive | inactive | inactive | inactive | inactive | inactive |
| CC(=O)NO | inactive | inactive | inactive | inactive | inactive | inactive | inactive | inactive | inactive | – |
| CCOC(=O)c1ccc(N)cc1 | inactive | inactive | inactive | inactive | inactive | inactive | inactive | inactive | inactive | inactive |
| COP(=O)(OC)OC(c1ccc(Cl)cc1)P(=O)(OC)OC (centres undefined) | inactive | inactive | inactive | inactive | inactive | inactive | inactive | inactive | inactive | inactive |
| O=C1C(=O)c2ccccc2C(O)=C1C1CCC(c2ccc(Cl)cc2)CC1 (centres undefined) | 0.0032 µM (active) | 0.004 µM (active) | 0.0028 µM (active) | 0.004 µM (active) | 0.0079 µM (active) | 0.0035 µM (active) | 0.0028 µM (active) | 0.0051 µM (active) | 0.0057 µM (active) | 0.0064 µM (active) |
| CCCCCCCCCCCCCC[N+](C)(C)Cc1ccccc1 | 6.31 µM (active) | 7.08 µM (active) | 7.08 µM (active) | 7.08 µM (active) | 3.98 µM (active) | 6.31 µM (active) | 2.51 µM (active) | 6.75 µM (active) | 6.75 µM (active) | 7.57 µM (active) |
| Cc1cccc(C)c1NC(=O)CN1CCCC1 | inactive | inactive | inactive | inactive | inactive | inactive | inactive | inactive | inactive | inactive |
| CCc1oc2ccccc2c1C(=O)c1cc(Br)c(O)c(Br)c1 | inactive | inactive | inactive | inactive | inactive | inactive | inactive | inactive | inactive | inactive |
| O=C(NCCc1c[nH]c2ccccc12)c1cccnc1 | inactive | inactive | inactive | inactive | inactive | inactive | inactive | inactive | inactive | inactive |
| CCOc1ccccc1OCCN[C@H](C)Cc1ccc(OC)c(S(N)(=O)=O)c1 | inactive | inactive | inactive | inactive | inactive | inactive | inactive | inactive | inactive | inactive |
| Cc1cc(C)cc(OCC2CNC(=O)O2)c1 (centres undefined) | inactive | inactive | inactive | inactive | inactive | inactive | inactive | inactive | inactive | inactive |
| CCCCCCCCCCCCCCCC(=O)O | inactive | inactive | inactive | inactive | inactive | inactive | inactive | inactive | inactive | inactive |
| CCOc1ccccc1C(N)=O | inactive | inactive | inactive | inactive | inactive | inactive | inactive | inactive | inactive | inactive |
| Cc1cccc(C)c1NC(=O)CN1CCCCCC1 | inactive | inactive | inactive | inactive | inactive | inactive | inactive | inactive | inactive | inactive |

| Structure (SMILES) | Potency (AA1029) | Potency (AS120) | Potency (ATS189) | Potency (ATS95) | Potency (C2A) | Potency (CP185) | Potency (CP191) | Potency (CP192) | Potency (CP194) | Potency (CP201) |
| --- | --- | --- | --- | --- | --- | --- | --- | --- | --- | --- |
| c1ccc(CC2=NCCN2)cc1 | inactive | inactive | inactive | inactive | inactive | inactive | inactive | inactive | inactive | inactive |
| CC(=O)N[C@@H](CCC(=O)O)C(=O)O | inactive | inactive | inactive | inactive | inactive | inactive | inactive | inactive | inactive | inactive |
| CCCc1ncc(C[n+]2ccccc2C)c(N)n1 | inactive | inactive | inactive | inactive | inactive | inactive | inactive | inactive | inactive | inactive |
| CCOc1ccc(NC(C)=O)cc1 | inactive | inactive | inactive | inactive | inactive | inactive | inactive | inactive | inactive | inactive |
| NC(=O)n1c(O)c(C(=O)c2cccs2)c2cc(Cl)ccc21 | inactive | inactive | inactive | inactive | inactive | inactive | inactive | inactive | inactive | inactive |
| NCCNc1cccc2ccccc12 | inactive | inactive | inactive | inactive | inactive | inactive | inactive | inactive | inactive | inactive |
| CC(=O)Nc1ccc(CC(=O)O)cc1 | inactive | inactive | inactive | inactive | inactive | inactive | inactive | inactive | inactive | inactive |
| CC1(COc2ccc(CC3SC(=O)NC3=O)cc2)CCCCC1 (centres undefined) | inactive | inactive | inactive | inactive | inactive | inactive | inactive | inactive | inactive | inactive |
| CCN(CC)CCOC(=O)C1(c2ccccc2)CCCC1 | 0.01 µM (active) | inactive | inactive | inactive | inactive | 11.2 µM (active) | inactive | inactive | – | – |
| O=C(Oc1cccc2cccnc12)c1ccccc1 | inactive | inactive | inactive | inactive | inactive | inactive | inactive | inactive | inactive | inactive |
| CC(=O)Nc1ccc(S(=O)(=O)Nc2ccc([N+](=O)[O-])cc2)cc1 | inactive | inactive | inactive | inactive | inactive | inactive | inactive | inactive | inactive | inactive |
| O=C(c1ccc(F)cc1)C1CCN(CCn2c(=S)[nH]c3ccccc3c2=O)CC1 | 4.47 µM (active) | 2.82 µM (active) | 6.31 µM (active) | 5.01 µM (active) | 10 µM (active) | 7.94 µM (active) | 11.2 µM (active) | 6.75 µM (active) | 7.57 µM (active) | 7.57 µM (active) |
| CC(C)Cn1cnc2c1c(=O)n(C)c(=O)n2C | inactive | inactive | inactive | inactive | inactive | inactive | inactive | inactive | inactive | inactive |
| Cc1ncc(CO)c(C=O)c1O | inactive | inactive | inactive | inactive | inactive | inactive | inactive | – | – | – |
| CC(=O)O[C@]1(C(C)=O)CC[C@H]2[C@@H]3C=C(Cl)C4=CC(=O)CC[C@]4(C)[C@H]3CC[C@@]21C | 11.2 µM (active) | 11.2 µM (active) | – | – | – | – | – | – | – | – |
| O=S(=O)(O)c1ccc(O)cc1 | inactive | inactive | inactive | inactive | inactive | inactive | inactive | inactive | inactive | inactive |
| Cc1cc(-c2ccccc2)nnc1NCCN1CCOCC1 | inactive | inactive | inactive | inactive | inactive | inactive | inactive | inactive | inactive | inactive |
| C/C=C/c1ccc(O)c(OC)c1 | inactive | inactive | inactive | inactive | inactive | inactive | inactive | inactive | inactive | inactive |
| NS(=O)(=O)c1ccc(Cl)c(S(N)(=O)=O)c1 | inactive | inactive | inactive | inactive | inactive | inactive | inactive | inactive | inactive | inactive |
| C/C=C/C=N/NC(=O)c1ccncc1 | inactive | inactive | inactive | inactive | inactive | inactive | inactive | inactive | inactive | inactive |
| Cc1ccccc1OCC(O)CO (centres undefined) | inactive | inactive | inactive | inactive | inactive | inactive | inactive | inactive | inactive | inactive |
| COc1ccc(CN(CCN(C)C)c2ncccn2)cc1 | inactive | inactive | inactive | inactive | inactive | inactive | inactive | inactive | inactive | inactive |
| CCC(CC)(CC(=O)Nc1cccc(/C=C/c2nc(C3CCC3)cs2)c1)C(=O)O | inactive | inactive | inactive | inactive | inactive | inactive | inactive | inactive | inactive | inactive |
